Assay results as given in PubChem BioAssay AID894 (National Center for Advancing Translational Sciences (NCATS), 2007).
In all, about 150,000 compounds went through this assay and about 6,500 (4.3%) were called active. Inconclusive results (about 12%) are left out. The call rests on the fitted dose curve; in most records, active means well fitted inhibition curve with a large enough effect (not every such curve was filed as active); inconclusive means small, poorly fitted or top-dose-only effect, or another doubt; inactive means no such curve, though single readings can be large or run the other way. What follows is part of a selection rich in actives, with near analogues and random picks from the rest.

The compounds below were run against 15-hydroxyprostaglandin dehydrogenase [NAD(+)] (Homo sapiens) (UniProt P15428) (assay: qHTS Assay for Inhibitors of HPGD (15-Hydroxyprostaglandin Dehydrogenase)). Conditions: purified HPGD, NADH fluorescence kinetic, PGE2 substrate; activity change, negative = inhibition: stronger effect = lower value.
15-hydroxyprostaglandin dehydrogenase [NAD(+)] (Homo sapiens), sequence (P15428 whole entry, looked up): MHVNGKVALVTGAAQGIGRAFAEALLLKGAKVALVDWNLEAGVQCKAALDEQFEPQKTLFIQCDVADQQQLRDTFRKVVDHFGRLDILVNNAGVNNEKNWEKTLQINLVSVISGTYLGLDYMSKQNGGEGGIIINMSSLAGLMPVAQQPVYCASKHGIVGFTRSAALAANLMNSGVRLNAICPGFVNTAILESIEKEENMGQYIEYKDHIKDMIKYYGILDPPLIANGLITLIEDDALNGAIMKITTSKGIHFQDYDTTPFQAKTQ
How it was run: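 20 nM HPGD preincubated 15 min at room temperature with compound in 50 mM Tris-HCl pH 8, 0.01% Tween 20. Started with 1 mM NAD+ and 30 uM prostaglandin E2; NADH fluorescence (360/450 nm) read 5 times over 30-s intervals, last minus first.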
On the % scale 0 is the no-effect control and ±100 the full control effect; potency means the concentration at half of the fitted maximal effect.

Row | SMILES | activity change, negative = inhibition | Potency
1 | N#Cc1ccccc1Sc1ccccc1C(=O)OCC(=O)NC1CCCCC1 | -19.1% (inactive) | 
2 | CN(C)C(CNC(=O)CCCOc1ccccc1)c1ccco1 (stereo not given) | -16.9% (inactive) | 
3 | O=C(CSc1nnc2scc(-c3ccc(F)cc3)n12)NCc1ccco1 | -3.23% (inactive) | 
4 | COc1ccc(CNC(=O)CN(Cc2ccc(Cl)cc2)S(C)(=O)=O)cc1 | -5.79% (inactive) | 
5 | Cc1ccc(S(=O)(=O)N(NC2=NS(=O)(=O)c3ccccc32)C(=O)c2ccccc2)cc1 | -7.36% (inactive) | 
6 | CCCCC(O)(CCCC)C(=O)NN(C(=O)CCl)c1ccccc1 | -6.18% (inactive) | 
7 | Cc1ccc(OCCCC(=O)N2CCOCC2)c(C)c1 |  | 20 µM (active)
8 | COC(=O)Cc1ccc(NC(=S)NCc2ccc(Cl)cc2)cc1 | -8.96% (inactive) | 
9 | Cc1cc([N+](=O)[O-])ccc1NC1CCCC1 | -16.1% (inactive) | 
10 | CCCCNC(=O)CSc1nnc(-c2ccco2)n1C | -11.5% (inactive) | 
11 | COc1cc(/C=N/n2c(C)n[nH]c2=S)ccc1OCc1ccccc1 |  | 5.62 µM (active)
12 | COc1ccccc1OCCC(=O)OCC(=O)NCc1ccccc1 | -9.44% (inactive) | 
13 | COc1ccc(S(=O)(=O)N2CCCCC2)cc1Br | -1.54% (inactive) | 
14 | CN(C)/C=C/C(=O)c1ccccc1F | -27.4% (inactive) | 
15 | O=C(/C(=C/c1cccc(Cl)c1)c1nc2ccccc2[nH]1)c1ccccc1 | -17.6% (inactive) | 
16 | COC(=O)/C(=C1\Oc2ccc(C(C)(C)C)cc2S1)C(F)(F)F | -12.2% (inactive) | 
17 | Cc1ccc2sc(NNC(=O)c3ccc4c(c3)OCCO4)nc2c1C |  | 11.2 µM (active)
18 | O=C(N/N=C/c1ccc2c(c1)OCO2)c1ccc(Cn2cc([N+](=O)[O-])cn2)o1 | -8.13% (inactive) | 
19 | Cc1sc(NC(=O)C2C3CCC(O3)C2C(=O)O)c(C(=O)OC(C)C)c1-c1ccc(Cl)cc1 (stereo not given) |  | 35.5 µM (active)
20 | CC(C)c1ccc(Nc2ncccc2C#N)cc1 |  | 25.1 µM (active)

Row | SMILES | activity change, negative = inhibition | Potency
21 | CC(C)(C)c1nc(NCC2CCCO2)c2nnn(Cc3ccccc3)c2n1 (stereo not given) | -9.49% (inactive) | 
22 | Cc1ccccc1N/C(SCc1ccc(Cl)cc1)=C(/C#N)C(N)=O | -18.2% (inactive) | 
23 | CN(C)c1ccc(/C=N\S(=O)(=O)c2ccccc2)cc1 | -10.7% (inactive) | 
24 | O=C1CCCC(O)=C1N=Nc1ccc2ncsc2c1 |  | 31.6 µM (active)
25 | Nc1ccc(-c2sc(N)nc2-c2ccccc2)cc1 | -11% (inactive) | 
26 | COC(=O)C1=C(C(=O)OC)[C@@H]2N(C)c3ccccc3[C@@]23C[C@@H](C(=O)OC)N(S(=O)(=O)c2cccs2)C3=N1 | -9.16% (inactive) | 
27 | COC(=O)c1ccc(C(=O)OC)c(NC(=S)N2CCN(c3ccc(F)cc3)CC2)c1 | -14.5% (inactive) | 
28 | COCCNC(=O)c1ccccc1NS(=O)(=O)c1ccc(C)c([N+](=O)[O-])c1 | 1.9% (inactive) | 
29 | CCOc1ccc(C(=O)NC(=S)Nc2ccc(NC(=O)C(C)C)cc2)cc1[N+](=O)[O-] | -3.94% (inactive) | 
30 | Cc1ccc(S(=O)(=O)Nc2ccc3ncccc3c2)cc1 | -6.64% (inactive) | 
31 | Cc1ccccc1Cn1nc(C)c(NC(=O)C(F)(F)F)c1C | 0.212% (inactive) | 
32 | CC(C)(C)C1CCc2c(sc3nc(SCC(N)=O)nc(N)c23)C1 (stereo not given) |  | 28.2 µM (active)
33 | CCCCOc1ccc(C(=O)N/C(=C/C=C/c2ccccc2)C(=O)N2CCOCC2)cc1 | -16% (inactive) | 
34 | C=CCn1c(CCNC(=O)c2cccs2)n[nH]c1=S | -27.1% (inactive) | 
35 | O=[n+]1c2c(n([O-])c3cc(Br)ccc31)CCC2 |  | 11.2 µM (active)
36 | COc1cc(NC(=O)c2ccccc2NS(=O)(=O)c2ccc(Cl)s2)cc(OC)c1 | -5.94% (inactive) | 
37 | O=C(Nc1ccccc1)Nc1ccccc1C(=O)NCc1ccco1 | -6.05% (inactive) | 
38 | Cn1c(SCC(=O)NC2CCCCC2)nnc1-c1cc2ccccc2o1 | -3.43% (inactive) | 
39 | Cc1nnc(-c2ccc(Oc3ccc(C)c(C)c3)c([N+](=O)[O-])c2)o1 |  | 10 µM (active)
40 | Cn1c(=O)c2cn(-c3cccc4ccccc34)cc2n(C)c1=O | -20.9% (inactive) | 

Row | SMILES | activity change, negative = inhibition | Potency
41 | COc1ccc(S(=O)(=O)NC(C)C(=O)Nc2cccc([N+](=O)[O-])c2)cc1 (stereo not given) | -10.4% (inactive) | 
42 | O=C(c1cccnc1)N(c1cc2sc(=O)oc2c2ccccc12)S(=O)(=O)c1ccccc1 |  | 17.8 µM (active)
43 | CCOC(=O)/C(=N\Nc1cc(Cl)ccc1Cl)N1CCN(C)CC1 | -8.38% (inactive) | 
44 | Cc1cc(C(=O)Nc2c(C)nn(Cc3ccccc3)c2C)on1 | -12.9% (inactive) | 
45 | Cc1ccc(NC(=O)N2CCC(c3nc4c(nnn4Cc4c(F)cccc4Cl)c(=O)[nH]3)CC2)cc1 |  | 12.6 µM (active)
46 | O=S(=O)(NCC1CCCO1)c1cnc(Cl)c(Cl)c1 (stereo not given) | -16.1% (inactive) | 
47 | c1ccc(COc2nsnc2N2CCOCC2)cc1 | -17.1% (inactive) | 
48 | CC(NC(=S)Nc1ccccc1)C1COc2ccccc2O1 (stereo not given) | -1.93% (inactive) | 
49 | COc1ccccc1-c1nnc(NC(=O)c2ccc3ncsc3c2)o1 | -16.3% (inactive) | 
50 | O=C(COC(=O)CCC(=O)c1cccs1)NCc1ccco1 | -9.26% (inactive) | 
51 | CN(C)S(=O)(=O)c1cccc(NC(=S)N/N=C/C(=O)c2ccccc2)c1 | -16% (inactive) | 
52 | Cc1ccccc1Nc1nc(N)nc(CSc2ccccc2)n1 | -2.99% (inactive) | 
53 | CCCc1nnc(NC(=O)CN2C(=O)c3ccccc3S2(=O)=O)s1 |  | 14.1 µM (active)
54 | COCCn1c(=NC(=O)c2ccccc2[N+](=O)[O-])sc2cc(S(C)(=O)=O)ccc21 | -11.2% (inactive) | 
55 | COC(=O)CCCC1=CC2=CC(=O)C(C)(OC(=O)c3cccs3)C(=O)C2=CN1c1ccc(CO)cc1 (stereo not given) | -7.14% (inactive) | 
56 | CCC(=O)Nc1c(C)n[nH]c1C | -8.91% (inactive) | 
57 | CCCSc1nc2c(c(=O)[nH]c(=O)n2C)n1CCc1ccccc1 | -20.7% (inactive) | 
58 | COC(=O)C1=C(C(=O)OC)[C@@H]2N(C)c3ccccc3[C@@]23C[C@@H](C(=O)OC)N(S(=O)(=O)c2ccc(Br)cc2)C3=N1 | 0.758% (inactive) | 
59 | CSc1ccccc1C(=O)Nc1cccc(C(C)=O)c1 | -4.99% (inactive) | 
60 | Cc1nnc(SCc2cc(=O)[nH]c(N3CCN(Cc4ccccc4)CC3)n2)s1 |  | 10 µM (active)
